# Bioassay records deposited in PubChem by The Scripps Research Institute Molecular Screening Center.
# An excerpt weighted towards active compounds, which were near 3.5% of everything screened.
# MITF primary: blocks human microphthalmia-associated transcription factor | O75030 | AlphaScreen MITF homodimerization, bead proximity signal | inhibition, % at 2.6 µM | 0.91% of 650,000 active; in the data active = inhibition above about 50%;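 note: 0% = vehicle wells with protein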
# GPR151 activ: human GPR151 activation | 1% of 650,000 active | AID 1508602 | PathHunter beta-arrestin GPR151 cells, luminescence | activation, % at 11.2 µM | Q8TDV0; in the data active = activation above about 4.9%;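 note: 0% = median of compound wells and 100% = cells with positive control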
# TEAD-YAP inh: TEAD-YAP interaction inhibition; inhibition, % at 9.12 µM; HEK-TIYL cells, TEAD-Gal4/YAP UAS-luciferase luminescence; 1.4% of 640,000 active; in the data active = inhibition above about 32%;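 note: 0% = median of test compound wells and 100% = reference inhibitor wells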
# FBW7 activator: activators of human E3 ligase FBW7 | normalized activity (activation), % at 26.1 µM | Q969H0 | 0.13% of 650,000 active | AlphaScreen FBW7–phospho-cyclin E peptide binding, activator screen; in the data active = normalized activity above about 1.9%;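 note: purified mutant Fbw7 with reduced substrate affinity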
# Target sequence (Q969H0 whole entry, looked up): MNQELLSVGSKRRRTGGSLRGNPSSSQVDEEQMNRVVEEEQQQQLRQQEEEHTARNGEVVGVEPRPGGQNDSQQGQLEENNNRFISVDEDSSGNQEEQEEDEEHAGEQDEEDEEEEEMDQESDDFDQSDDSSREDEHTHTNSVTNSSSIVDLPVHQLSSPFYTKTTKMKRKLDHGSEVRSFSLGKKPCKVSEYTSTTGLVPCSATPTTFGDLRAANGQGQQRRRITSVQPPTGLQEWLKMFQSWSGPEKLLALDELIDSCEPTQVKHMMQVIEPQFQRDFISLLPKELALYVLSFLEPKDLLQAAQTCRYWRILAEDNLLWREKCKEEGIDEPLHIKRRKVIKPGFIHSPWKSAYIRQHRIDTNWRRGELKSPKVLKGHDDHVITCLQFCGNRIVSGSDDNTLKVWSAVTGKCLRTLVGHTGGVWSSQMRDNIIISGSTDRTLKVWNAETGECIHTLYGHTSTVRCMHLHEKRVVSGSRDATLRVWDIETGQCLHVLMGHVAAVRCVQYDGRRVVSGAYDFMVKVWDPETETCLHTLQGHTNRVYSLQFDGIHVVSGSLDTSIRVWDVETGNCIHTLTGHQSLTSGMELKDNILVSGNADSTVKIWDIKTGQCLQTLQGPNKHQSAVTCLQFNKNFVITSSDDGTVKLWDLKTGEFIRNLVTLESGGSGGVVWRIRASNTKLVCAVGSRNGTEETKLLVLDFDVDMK
# MITF inh conf: confirmation of human MITF inhibitors | AID 1259372 | inhibition, % at 2.6 µM | shares compounds with MITF primary | AlphaScreen MITF homodimerization, biotin/His-MITF beads | 16% of 4,700 active;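 active = inhibition above a cutoff derived from the DMSO control wells, cut at about 28% in these data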;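 note: 0% = MITF dimer wells with DMSO only; inhibitors lower the bead chemiluminescence by keeping MITF from dimerizing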
# AS interf DR: optically interferes with AlphaScreen signal in dose response | 6% of 480 active | IC50, µM | shares compounds with MITF primary | AlphaScreen optical interference counterscreen, cell-free; call rule not given here
# AlphaScreen intf2: optically interferes with AlphaScreen signal. AID 1259376. shares compounds with MITF primary. LysRS AlphaScreen counterscreen, signal interference, triplicate. inhibition, % at 2.6 µM. 7.6% of 4,700 active;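 active = inhibition above a cutoff derived from the DMSO control wells, cut at about 30% in these data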
# An asterisk follows results filed as active; x = no result shown.
SMILES,MITF primary,GPR151 activ,TEAD-YAP inh,FBW7 activator,MITF inh conf,AlphaScreen intf2,others
COc1ccccc1-c1nc(CN(C)Cc2ccc(C)o2)cs1,48,1,-1,0,x,x,
CCOC(=O)C1=C(N)N(c2ccc([N+](=O)[O-])cc2)C2=C(C(=O)CCC2)C1c1cc(OC)c(OC)c(OC)c1 (stereo unspecified),-2,-2,1,0,x,x,
CCCCCOc1ccc(C(=O)Nc2cc(C)on2)cc1,6,-2,-14,0,x,x,
Cc1ccc(S(=O)(=O)N2CCN(Cc3ccccc3[N+](=O)[O-])CC2)cc1,78*,3,1,0,9,15,
Cc1ccc(-c2cc(C(=O)O)c3cc(Br)ccc3n2)c(C)c1,7,0,-9,0,x,x,
COc1ccc(OC(C)C(=O)Nc2ccc(C)cc2C)cc1 (stereo unspecified),10,-2,3,0,x,x,
Clc1cccc(CN2CCN(Cc3cccnc3)CC2)c1,85*,0,7,0,8,17,
COc1ccc(OC)c(NC(=O)CN2CCN(Cc3ccccc3)CC2)c1,62*,2,6,0,8,16,
CN(C)CCCN(CCCN(C)C)Cc1ccc(F)c(Br)c1,53*,1,4,0,-13,-4,
COc1cccc(-c2cc(C(=O)Nc3cc(C)nn3-c3ccccc3)no2)c1,3,1,1,0,x,x,
COc1ccc(S(=O)(=O)N2CCC(N3CCN(c4ccccc4OC)CC3)CC2)cc1,89*,-1,1,1,3,13,
COC(=O)CCC(=O)NC(=S)Nc1sc(C)c(C)c1C(N)=O,-10,2,52*,0,x,x,
CCCCSC1=C(C#N)C(c2cccc([N+](=O)[O-])c2)C(C(C)=O)=C(C)N1 (stereo unspecified),63*,1,-6,0,-9,3,
CCN1CCN(CCOc2cc(C)ccc2C(C)C)CC1,52*,-2,-3,0,-7,-2,
Oc1ccc(CCNc2ccnc(Nc3ccc4ncccc4c3)n2)cc1,-1,3,-4,0,x,x,
O=c1nc(N/N=C/c2ccccc2Cl)cn[nH]1,2,-6,18,0,x,x,
COc1cc2ccc(=O)oc2cc1O,2,-1,7,0,x,x,
C=CCNC(=S)NCCc1ccc(OC)cc1,13,2,-5,0,x,x,
Cc1ccccc1C(=O)Nc1cc(C(=O)N2CCCCCC2)cn(C)c1=O,-1,-1,-13,0,x,x,
Cc1cc(Cl)cc(Br)c1OCCCCn1cncn1,63*,-1,9,0,0,-4,
CCCNC(=O)c1ccc2nc(Nc3nccc4ccccc34)sc2c1,-6,1,-32,0,x,x,
Cc1cc(OCC(=O)Nc2ccc(-c3nc4cc(C(C)C)ccc4o3)cc2)cc(C)c1Cl,20,-1,6,0,x,x,
CC[C@H](C)[C@@H]1NC(=O)[C@H]2CN(C(=O)NC3CCCCC3)CCN2C1=O,74*,2,0,0,70*,-11,AS interf DR=>6.5
O=C(O)c1cccc2c1C(=O)N(c1ccccc1)C2,72*,-2,-5,0,72*,13,AS interf DR=>6.3
COc1cc(CN2CCN(C3CCN(Cc4ccccc4)CC3)CC2)cc(OC)c1O,63*,-1,3,0,-6,7,
SMILES,MITF primary,GPR151 activ,TEAD-YAP inh,FBW7 activator,MITF inh conf,AlphaScreen intf2,others
CCCCN(C)c1ncnc2scc(-c3ccccc3)c12,16,1,-2,0,x,x,
COCCn1c(=S)[nH]c2cc(C(=O)Nc3ccccn3)ccc2c1=O,77*,-1,-15,0,-23,-2,
Oc1c(C(Nc2ccccn2)c2ccc(OC3CCCC3)cc2)ccc2cccnc12 (stereo unspecified),-1,0,29,0,x,x,
COC(=O)c1ccc(CSc2nc(C)[nH]c2[N+](=O)[O-])o1,-16,2,0,0,x,x,
CN(CCc1ccccn1)Cc1ccccc1F,79*,0,-1,0,2,19,
Cc1ccc(-c2csc(N)n2)c2ccccc12,4,0,-17,0,x,x,
Cc1cccc(OCC(=O)Nc2cc(C)c(C)cc2O)c1,98*,0,-2,0,-12,3,
COc1ccc(C(=O)n2cnc3ccccc32)cc1OC,-26,0,-12,0,x,x,
Fc1ccc(Br)cc1SCCc1ccncc1,-1,-1,5,0,x,x,
Cc1cc(OCC(=O)Nc2ccc(S(=O)(=O)N(C)C)cc2)ccc1Cl,6,0,9,0,x,x,
COc1cccc(CN2CCN(C3CCCC3)CC2)c1OC,61*,0,8,0,4,18,
CC(=O)Oc1ccccc1C(=O)N1CCN(c2ccc([N+](=O)[O-])cc2)CC1,6,-1,13,0,x,x,
COc1cc(CN2CCN(Cc3ccccc3C)CC2)cc(OC)c1,80*,-1,-3,0,2,10,
CCc1ccccc1NC(=O)CN(Cc1ccc(Br)cc1)S(=O)(=O)c1ccccc1,0,-1,3,0,x,x,
CN(c1cccc(NS(=O)(=O)c2ccc([N+](=O)[O-])cc2)c1)S(C)(=O)=O,51*,-2,13,0,34*,7,AS interf DR=>6.5
COc1cccc(NCc2ccc(O)c3ncccc23)c1,56*,0,92*,-2,93*,92*,
COc1ccc(C(CNc2nnnn2-c2ccccc2)N2CCOCC2)cc1 (stereo unspecified),51*,1,1,0,3,0,
COc1ccc(CN2CCN(C3CCC(C)CC3)CC2)c(OC)c1 (stereo unspecified),69*,0,7,0,4,15,
C=CCOc1ccc(/C=C(\C#N)C(=O)NCc2ccco2)cc1Br,-6,0,9,0,x,x,
c1cc2c(cc1CN1CCN(Cc3ccc4c(c3)OCO4)CC1)OCO2,70*,2,2,0,-1,3,
O=C(CCS(=O)(=O)c1ccc2c(c1)OCC(=O)N2)Nc1ccc(F)c(Cl)c1,12,-1,7,0,x,x,
CN(CCN1CCOCC1)C1CCN(C(=O)CNC(=O)/C=C/c2cccs2)CC1,62*,-1,7,0,1,13,
Cn1c(-c2ccc3c(c2)OCO3)cnc1NCc1cccc(F)c1,54*,0,-30,0,-16,-6,
COc1cc(CNC2CCCC2)cc(OC)c1,27,-1,6,0,x,x,
C=CCn1c(SCC(=O)Nc2sc3c(c2C(=O)OCC)CCC3)nc2sc3c(c2c1=O)CCC(C)C3 (stereo unspecified),3,3,-14,0,x,x,
COC(=O)Cn1c(C)nc2sc(C)c(C)c2c1=O,-10,-1,-1,0,x,x,
CCOc1ccc2nc(N3CCN(C(=O)C(C)C)CC3)sc2c1,13,1,-11,0,x,x,
O=P(O)(O)C(Sc1ccc(Cl)cc1)P(=O)(O)O,96*,2,x,0,106*,-8,AS interf DR=>6.5
S=c1[nH]nc(CN2CCSCC2)n1-c1cccc(Cl)c1,62*,0,-7,-1,17,16,
